# According to the supplement of paper PMC11006884:
# Of roughly 6,500 targets only a part is listed; those with a hit were picked by preference. About 2% of all pairs of compound and target were hits. Unmarked numbers belong to inactive results.
# Compound: COC(=O)C#Cc1ccccc1 [methyl 3-phenylpropiolate]
# Assay: log2 ratio of iodoacetamide-alkyne labeling of the cysteine site, DMSO over compound (competition); higher = stronger covalent engagement of the cysteine by the compound, active = 1 or more
# Settings: 500 µM; treatment time 1 h; system: HEK293T cell lysate
# Outline: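 HEK293T lysate (2 mg/mL) was incubated with electrophile (500 µM) or vehicle for 1 h at ambient temperature and then with iodoacetamide alkyne for 1 h. Labelled proteins were clicked to sCIP-TMT reagents, pooled, digested, enriched on streptavidin and measured by Orbitrap Eclipse LC-MS/MS with FAIMS, with FragPipe quantification. The per-cysteine log2 competition ratio is mean control-channel reporter intensity over mean compound-channel reporter intensity. Across three replicates with duplicate channels, cysteines quantified in only one replicate were excluded.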
# UniProt Q04724, sequence (Q04724 whole entry, looked up): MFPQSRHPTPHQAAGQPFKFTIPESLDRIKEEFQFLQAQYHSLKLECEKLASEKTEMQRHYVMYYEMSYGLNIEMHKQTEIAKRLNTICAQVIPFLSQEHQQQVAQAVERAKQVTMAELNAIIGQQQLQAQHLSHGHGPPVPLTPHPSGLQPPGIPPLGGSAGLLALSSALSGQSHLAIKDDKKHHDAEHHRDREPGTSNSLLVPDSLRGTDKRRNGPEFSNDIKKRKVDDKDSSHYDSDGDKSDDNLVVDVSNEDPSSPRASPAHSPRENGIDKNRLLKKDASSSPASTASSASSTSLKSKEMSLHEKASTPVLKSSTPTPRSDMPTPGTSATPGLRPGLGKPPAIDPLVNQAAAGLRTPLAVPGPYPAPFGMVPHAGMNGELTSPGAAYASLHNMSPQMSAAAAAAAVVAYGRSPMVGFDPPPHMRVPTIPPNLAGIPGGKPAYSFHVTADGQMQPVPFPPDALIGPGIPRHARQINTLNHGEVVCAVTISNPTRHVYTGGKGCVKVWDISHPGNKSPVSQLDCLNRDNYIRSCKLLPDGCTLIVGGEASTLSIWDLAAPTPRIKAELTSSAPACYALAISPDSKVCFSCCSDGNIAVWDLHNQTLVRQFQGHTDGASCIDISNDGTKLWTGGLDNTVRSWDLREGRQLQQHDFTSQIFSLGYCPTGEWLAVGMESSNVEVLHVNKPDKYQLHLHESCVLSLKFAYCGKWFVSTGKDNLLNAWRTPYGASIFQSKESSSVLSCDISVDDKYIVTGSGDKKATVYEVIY
# UniProt Q29RF7, sequence (Q29RF7 whole entry, looked up): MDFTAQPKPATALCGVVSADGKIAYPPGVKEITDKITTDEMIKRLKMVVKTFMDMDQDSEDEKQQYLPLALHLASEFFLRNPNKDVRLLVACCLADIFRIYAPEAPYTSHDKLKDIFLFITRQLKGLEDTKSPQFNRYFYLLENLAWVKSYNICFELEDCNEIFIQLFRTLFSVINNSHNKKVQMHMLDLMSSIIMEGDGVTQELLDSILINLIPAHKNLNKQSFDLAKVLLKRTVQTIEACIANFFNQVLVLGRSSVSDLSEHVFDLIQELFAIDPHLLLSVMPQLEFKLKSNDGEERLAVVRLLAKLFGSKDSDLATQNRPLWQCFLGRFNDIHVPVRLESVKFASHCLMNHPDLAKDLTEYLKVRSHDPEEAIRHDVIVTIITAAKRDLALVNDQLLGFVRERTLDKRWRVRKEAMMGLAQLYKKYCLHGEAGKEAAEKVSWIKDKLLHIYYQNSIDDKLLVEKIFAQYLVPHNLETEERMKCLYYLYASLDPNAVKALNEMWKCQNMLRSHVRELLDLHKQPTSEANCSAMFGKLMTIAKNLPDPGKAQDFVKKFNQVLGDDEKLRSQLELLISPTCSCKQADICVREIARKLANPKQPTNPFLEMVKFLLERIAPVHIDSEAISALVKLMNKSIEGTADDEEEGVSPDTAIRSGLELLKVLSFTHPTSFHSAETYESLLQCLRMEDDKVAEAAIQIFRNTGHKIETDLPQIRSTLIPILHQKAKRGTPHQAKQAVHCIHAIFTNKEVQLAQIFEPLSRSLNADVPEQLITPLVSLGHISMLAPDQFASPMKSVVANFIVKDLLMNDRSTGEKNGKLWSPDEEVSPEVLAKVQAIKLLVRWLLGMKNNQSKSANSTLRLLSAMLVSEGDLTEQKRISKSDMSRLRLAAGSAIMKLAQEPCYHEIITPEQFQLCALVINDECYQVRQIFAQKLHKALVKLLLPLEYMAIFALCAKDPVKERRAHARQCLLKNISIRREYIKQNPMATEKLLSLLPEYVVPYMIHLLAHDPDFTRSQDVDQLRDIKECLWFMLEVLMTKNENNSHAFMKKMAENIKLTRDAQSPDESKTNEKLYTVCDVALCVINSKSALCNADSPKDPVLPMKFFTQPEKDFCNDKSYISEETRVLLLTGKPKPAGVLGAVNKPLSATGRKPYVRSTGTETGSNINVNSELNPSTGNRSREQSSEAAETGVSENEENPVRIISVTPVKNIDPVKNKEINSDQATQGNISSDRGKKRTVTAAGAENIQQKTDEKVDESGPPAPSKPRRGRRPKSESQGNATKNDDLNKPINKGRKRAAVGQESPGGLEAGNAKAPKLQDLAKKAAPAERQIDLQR
# UniProt Q4VC44, sequence (Q4VC44 whole entry): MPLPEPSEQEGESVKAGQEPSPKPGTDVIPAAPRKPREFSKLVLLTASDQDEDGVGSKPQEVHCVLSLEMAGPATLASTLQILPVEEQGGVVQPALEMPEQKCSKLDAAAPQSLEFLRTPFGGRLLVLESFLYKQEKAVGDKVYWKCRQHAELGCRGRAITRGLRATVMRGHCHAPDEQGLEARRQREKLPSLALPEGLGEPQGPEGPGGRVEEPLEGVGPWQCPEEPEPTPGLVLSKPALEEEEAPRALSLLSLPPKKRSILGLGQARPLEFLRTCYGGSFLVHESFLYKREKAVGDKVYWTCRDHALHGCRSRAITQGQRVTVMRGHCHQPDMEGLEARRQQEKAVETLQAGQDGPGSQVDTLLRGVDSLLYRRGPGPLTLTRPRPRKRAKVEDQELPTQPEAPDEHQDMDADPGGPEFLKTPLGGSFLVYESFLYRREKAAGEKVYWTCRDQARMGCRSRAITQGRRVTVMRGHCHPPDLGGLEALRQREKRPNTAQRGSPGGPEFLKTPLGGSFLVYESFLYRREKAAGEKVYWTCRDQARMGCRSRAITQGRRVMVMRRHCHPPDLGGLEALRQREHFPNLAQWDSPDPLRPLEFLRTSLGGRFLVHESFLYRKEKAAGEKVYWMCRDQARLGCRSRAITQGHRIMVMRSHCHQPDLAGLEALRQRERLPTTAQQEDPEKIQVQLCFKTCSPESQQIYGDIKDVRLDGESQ
# UniProt Q15029, sequence (Q15029 whole entry, looked up): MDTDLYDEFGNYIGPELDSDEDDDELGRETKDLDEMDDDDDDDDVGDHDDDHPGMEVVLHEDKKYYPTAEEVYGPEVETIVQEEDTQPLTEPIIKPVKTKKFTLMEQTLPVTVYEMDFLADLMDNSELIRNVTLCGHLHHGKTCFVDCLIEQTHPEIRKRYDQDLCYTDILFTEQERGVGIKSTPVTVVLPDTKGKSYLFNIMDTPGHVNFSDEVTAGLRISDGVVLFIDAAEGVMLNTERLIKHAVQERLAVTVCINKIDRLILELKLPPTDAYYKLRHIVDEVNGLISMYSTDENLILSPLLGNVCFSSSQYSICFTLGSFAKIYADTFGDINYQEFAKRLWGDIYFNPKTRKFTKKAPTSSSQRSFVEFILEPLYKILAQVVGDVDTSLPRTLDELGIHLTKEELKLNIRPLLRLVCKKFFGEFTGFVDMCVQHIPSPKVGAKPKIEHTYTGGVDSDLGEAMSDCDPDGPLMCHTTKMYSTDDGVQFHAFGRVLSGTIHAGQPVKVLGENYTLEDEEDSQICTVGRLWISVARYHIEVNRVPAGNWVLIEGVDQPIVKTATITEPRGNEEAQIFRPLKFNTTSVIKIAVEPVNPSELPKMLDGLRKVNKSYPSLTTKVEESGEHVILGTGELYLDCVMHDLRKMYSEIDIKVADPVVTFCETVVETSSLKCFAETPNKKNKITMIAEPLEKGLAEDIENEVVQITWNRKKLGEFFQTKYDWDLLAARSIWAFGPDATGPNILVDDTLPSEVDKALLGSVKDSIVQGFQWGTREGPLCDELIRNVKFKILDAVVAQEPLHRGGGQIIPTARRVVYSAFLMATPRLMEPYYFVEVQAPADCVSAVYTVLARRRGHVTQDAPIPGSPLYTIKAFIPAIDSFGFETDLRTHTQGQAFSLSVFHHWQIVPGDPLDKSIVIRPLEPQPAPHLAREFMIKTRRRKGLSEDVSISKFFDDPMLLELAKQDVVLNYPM
# UniProt Q14684, sequence (Q14684 whole entry, looked up): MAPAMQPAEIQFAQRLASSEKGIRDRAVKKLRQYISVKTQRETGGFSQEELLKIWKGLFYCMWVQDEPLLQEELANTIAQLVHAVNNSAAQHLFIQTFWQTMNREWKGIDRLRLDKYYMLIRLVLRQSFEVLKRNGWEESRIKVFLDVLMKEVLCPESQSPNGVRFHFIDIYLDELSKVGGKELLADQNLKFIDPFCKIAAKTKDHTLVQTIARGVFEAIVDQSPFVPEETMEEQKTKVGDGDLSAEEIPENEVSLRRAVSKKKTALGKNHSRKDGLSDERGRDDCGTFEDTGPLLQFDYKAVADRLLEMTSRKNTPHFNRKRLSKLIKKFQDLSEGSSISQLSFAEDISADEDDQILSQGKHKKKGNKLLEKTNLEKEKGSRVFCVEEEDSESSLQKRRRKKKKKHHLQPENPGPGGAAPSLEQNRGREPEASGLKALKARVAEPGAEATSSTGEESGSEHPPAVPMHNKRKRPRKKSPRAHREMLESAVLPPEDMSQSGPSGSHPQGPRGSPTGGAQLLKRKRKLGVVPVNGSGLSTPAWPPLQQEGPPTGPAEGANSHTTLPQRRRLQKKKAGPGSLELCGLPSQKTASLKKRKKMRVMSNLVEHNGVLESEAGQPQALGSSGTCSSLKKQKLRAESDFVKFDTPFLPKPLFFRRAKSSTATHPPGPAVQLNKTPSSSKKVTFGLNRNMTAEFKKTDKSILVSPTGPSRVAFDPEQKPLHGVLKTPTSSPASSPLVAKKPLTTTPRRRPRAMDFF
# UniProt P53384, sequence (P53384 whole entry, looked up): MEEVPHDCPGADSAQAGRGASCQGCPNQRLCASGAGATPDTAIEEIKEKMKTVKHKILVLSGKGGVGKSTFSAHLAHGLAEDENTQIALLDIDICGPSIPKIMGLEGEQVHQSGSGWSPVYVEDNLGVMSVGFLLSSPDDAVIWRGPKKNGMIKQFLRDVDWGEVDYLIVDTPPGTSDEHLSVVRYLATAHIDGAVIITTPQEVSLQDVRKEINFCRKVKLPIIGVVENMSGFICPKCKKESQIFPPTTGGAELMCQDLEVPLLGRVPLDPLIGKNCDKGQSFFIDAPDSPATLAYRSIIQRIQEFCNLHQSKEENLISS
# UniProt P56277, sequence (P56277 whole entry): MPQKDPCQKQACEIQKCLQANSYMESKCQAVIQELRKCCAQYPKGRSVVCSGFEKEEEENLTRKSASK
row,Target,log2 ratio of iodoacetamide-alkyne labeling
1,RRP1B C583 (UniProt Q14684),0.481
2,SF3A3 C103 (UniProt Q12874),0.188
3,UniProt P61163_C222,0.293
4,UniProt Q15365_C194,1.08 (active)
5,ATP2C1 C162 (UniProt P98194),0.0772
6,PIN1 C57 (UniProt Q13526),-0.187
7,GABPB1 C331 (UniProt Q06547),0.198
8,NUBP1 C31 (UniProt P53384),0.626
9,GANAB C423 (UniProt Q14697),0.019
10,THOP1 C682 (UniProt P52888),0.174
11,ACLY C20 (UniProt P53396),0.357
12,EFTUD2 C144 (UniProt Q15029),0.297
13,FLYWCH1 C173 (UniProt Q4VC44),-0.0462
14,AKIRIN2 C3 (UniProt Q53H80),1.11 (active)
15,CLTC C870 (UniProt Q00610),0.621
16,UniProt P62258_C97,-0.063
17,RRP12 C261 (UniProt Q5JTH9),0.53
18,NUP98 C1312 (UniProt P52948),0.426

row,Target,log2 ratio of iodoacetamide-alkyne labeling
1,UniProt Q02930_C80,1.09 (active)
2,TLE1 C526 (UniProt Q04724),1.15 (active)
3,BOP1 C373 (UniProt Q14137),0.0315
4,CMC4 C12 (UniProt P56277),1.14 (active)
5,UniProt P62273_C39,0.0855
6,R3HDM1 C304 (UniProt Q15032),0.1
7,ETFDH C561 (UniProt Q16134),0.595
8,RPS27A C149 (UniProt P62979),0.251
9,MRPS11 C186 (UniProt P82912),0.527
10,HNRNPU C450 (UniProt Q00839),0.018
11,UniProt Q02040_C542,0.763
12,ESPL1 C294 (UniProt Q14674),0.577
13,KIF23 C42 (UniProt Q02241),0.234
14,ADAR C649 (UniProt P55265),0.375
15,UniProt P62306_C66,0.0671
16,UniProt P61163_C34,0.205
17,SUCLG1 C172 (UniProt P53597),1.72 (active)
18,PDS5A C581 (UniProt Q29RF7),0.744
